Records with an inconclusive call do not appear. Calls of active or inactive are those of the source. Unless noted, calls follow the shape of the dose curve; as a rule, active = well fitted curve in the direction sought with a large enough effect in the repeat runs; inconclusive = weak or mixed curves; inactive = no such curve, though single readings can be large; an effect the other way counts as inactive or inconclusive.
Tests used:
[1] = molecular target: Aryl hydrocarbon receptor (Homo sapiens) (UniProt P35869); assay: qHTS assay to identify small molecule that activate the aryl hydrocarbon receptor (AhR) signaling pathway (AID 743085);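 also: HG2L7.5c1 human HepG2 liver cells with stably integrated DRE-driven firefly reporter; series mostly up to about 70 µM; nearly all actives have a fitted effect of over 15% in size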
Chain of Aryl hydrocarbon receptor (Homo sapiens) (P35869 whole entry, looked up): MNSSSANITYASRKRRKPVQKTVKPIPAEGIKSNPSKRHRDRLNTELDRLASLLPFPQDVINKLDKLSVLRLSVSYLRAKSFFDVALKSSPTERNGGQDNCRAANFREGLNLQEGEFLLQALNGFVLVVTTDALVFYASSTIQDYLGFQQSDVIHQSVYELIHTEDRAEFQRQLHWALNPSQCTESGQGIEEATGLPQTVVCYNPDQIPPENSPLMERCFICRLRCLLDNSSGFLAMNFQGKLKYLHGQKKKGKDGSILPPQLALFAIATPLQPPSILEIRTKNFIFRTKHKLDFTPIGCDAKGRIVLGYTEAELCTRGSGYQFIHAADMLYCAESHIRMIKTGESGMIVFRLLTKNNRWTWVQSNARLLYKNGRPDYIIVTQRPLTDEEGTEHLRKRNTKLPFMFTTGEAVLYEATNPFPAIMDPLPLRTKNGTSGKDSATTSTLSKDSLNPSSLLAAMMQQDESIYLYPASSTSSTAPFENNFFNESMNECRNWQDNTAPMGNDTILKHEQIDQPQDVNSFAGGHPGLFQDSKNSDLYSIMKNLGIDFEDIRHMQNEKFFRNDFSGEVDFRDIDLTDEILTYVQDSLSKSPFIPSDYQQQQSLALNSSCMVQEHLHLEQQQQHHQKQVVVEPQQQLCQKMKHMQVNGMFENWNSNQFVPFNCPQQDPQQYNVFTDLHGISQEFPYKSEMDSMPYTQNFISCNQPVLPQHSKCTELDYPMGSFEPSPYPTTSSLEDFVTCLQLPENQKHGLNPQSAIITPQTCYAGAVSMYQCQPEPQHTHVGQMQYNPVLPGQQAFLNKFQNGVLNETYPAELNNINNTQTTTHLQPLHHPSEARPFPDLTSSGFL
Method in brief: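 Reporter assay in engineered HepG2 line HG2L7.5c1, whose plasmid carries twenty dioxin responsive elements upstream of firefly luciferase. Treatment lasted 24 h at 37C; ONE-Glo luminescence gauged induction.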

[2] = qHTS assay to identify small molecule that activate the aryl hydrocarbon receptor (AhR) signaling pathway - cell viability counter screen (AID 743086); also: nearly all actives have a fitted effect of over 45% in size; also: potency is read from the fitted curve at half-maximal effect
Method in brief: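 HepG2-AhR-luc (HG2L7.5c1) cells, 4000/well, were preincubated 5 h at 37C, exposed to compound in qHTS format for 24 hr at 37C, then given CellTiter-Fluor for 30 min; viability was read as fluorescence in the reporter wells.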

[3] = molecular target: Peroxisome proliferator-activated receptor gamma (Homo sapiens) (UniProt P37231); assay: qHTS assay to identify small molecule agonists of the peroxisome proliferator-activated receptor gamma (PPARg) signaling pathway (AID 743094; active = well fitted activation curve with a large enough effect in the signal ratio in the repeat runs, not every such curve was filed as active; the % refers to the signal ratio)
Chain of Peroxisome proliferator-activated receptor gamma (Homo sapiens) (P37231 whole entry, looked up): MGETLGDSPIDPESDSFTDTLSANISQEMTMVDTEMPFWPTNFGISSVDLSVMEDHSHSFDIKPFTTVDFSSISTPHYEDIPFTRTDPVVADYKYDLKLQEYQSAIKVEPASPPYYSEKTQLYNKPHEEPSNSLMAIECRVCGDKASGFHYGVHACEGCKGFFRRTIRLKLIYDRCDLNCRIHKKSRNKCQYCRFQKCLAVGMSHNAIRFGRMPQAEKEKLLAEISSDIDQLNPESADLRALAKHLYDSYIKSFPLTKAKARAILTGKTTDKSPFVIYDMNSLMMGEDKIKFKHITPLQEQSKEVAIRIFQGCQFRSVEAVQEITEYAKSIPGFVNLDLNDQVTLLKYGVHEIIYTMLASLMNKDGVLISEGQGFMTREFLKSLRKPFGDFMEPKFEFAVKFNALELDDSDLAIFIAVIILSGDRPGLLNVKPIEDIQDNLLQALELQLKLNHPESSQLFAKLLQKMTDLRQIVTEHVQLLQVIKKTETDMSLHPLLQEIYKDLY
Method in brief: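 Compounds dissolved in DMSO were added to PPARg UAS-bla HEK293H cells for 17 h at 37C, and reporter expression was quantified by fluorescence intensity after 1 h with LiveBLAzer B/G FRET substrate.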

[4] = qHTS assay for small molecule activators of the heat shock response signaling pathway - cell viability counter screen (AID 743209); also: nearly all actives have a fitted effect of over 50% in size
Method in brief: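 Readout: CellTiter-Glo luminescence, 30 min at room temperature. System: HSE-bla HeLa cells, 1500/well, plated overnight. Treatment: compounds in DMSO, 5 h at 37 C.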

[5] = qHTS assay for small molecule activators of the heat shock response signaling pathway (AID 743210; active = well fitted activation curve with a large enough effect in the signal ratio in the repeat runs, with a control signal flat, not every such curve was filed as active; the % refers to the signal ratio;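 also: HeLa cells with beta-lactamase reporter driven by heat shock elements; series mostly up to about 63 µM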)
Method in brief: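 Reporter gene assay: HeLa cells stably bearing an HSE-bla construct, compound treatment 5 h at 37 C, LiveBLAzer substrate 2.5 h at RT, fluorescence intensity.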

[6] = molecular target: Peroxisome proliferator-activated receptor delta (Homo sapiens) (UniProt Q03181); assay: qHTS assay to identify small molecule agonists of the peroxisome proliferator-activated receptor delta (PPARd) signaling pathway (AID 743212; calls by dose curve)
Chain of Peroxisome proliferator-activated receptor delta (Homo sapiens) (Q03181 whole entry, looked up): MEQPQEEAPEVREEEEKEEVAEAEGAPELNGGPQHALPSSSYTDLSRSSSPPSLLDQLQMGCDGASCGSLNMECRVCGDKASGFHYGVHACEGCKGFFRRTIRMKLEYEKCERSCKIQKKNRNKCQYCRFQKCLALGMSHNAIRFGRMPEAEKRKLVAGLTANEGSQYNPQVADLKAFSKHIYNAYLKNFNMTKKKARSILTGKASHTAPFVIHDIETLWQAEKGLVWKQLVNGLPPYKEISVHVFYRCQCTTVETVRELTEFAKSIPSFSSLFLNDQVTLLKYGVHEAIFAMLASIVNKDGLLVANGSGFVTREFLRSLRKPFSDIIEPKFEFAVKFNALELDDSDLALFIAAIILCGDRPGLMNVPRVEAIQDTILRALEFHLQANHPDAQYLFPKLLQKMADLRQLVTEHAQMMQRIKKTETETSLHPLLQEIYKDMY
Method in brief: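 A PPARd-bla HEK293H line with beta-lactamase under an Upstream Activator Sequence is treated with compounds at 37 C. Substrate loading for 2 h at room temperature precedes the fluorescence measurement.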

[7] = molecular target: Bile acid receptor (Homo sapiens) (UniProt Q96RI1); assay: qHTS assay to identify small molecule antagonists of the farnesoid-X-receptor (FXR) signaling pathway (AID 743217; active = well fitted inhibition curve with a large enough effect in the signal ratio in the repeat runs, not every such curve was filed as active; the % refers to the signal ratio)
Chain of Bile acid receptor (Homo sapiens) (Q96RI1 whole entry, looked up): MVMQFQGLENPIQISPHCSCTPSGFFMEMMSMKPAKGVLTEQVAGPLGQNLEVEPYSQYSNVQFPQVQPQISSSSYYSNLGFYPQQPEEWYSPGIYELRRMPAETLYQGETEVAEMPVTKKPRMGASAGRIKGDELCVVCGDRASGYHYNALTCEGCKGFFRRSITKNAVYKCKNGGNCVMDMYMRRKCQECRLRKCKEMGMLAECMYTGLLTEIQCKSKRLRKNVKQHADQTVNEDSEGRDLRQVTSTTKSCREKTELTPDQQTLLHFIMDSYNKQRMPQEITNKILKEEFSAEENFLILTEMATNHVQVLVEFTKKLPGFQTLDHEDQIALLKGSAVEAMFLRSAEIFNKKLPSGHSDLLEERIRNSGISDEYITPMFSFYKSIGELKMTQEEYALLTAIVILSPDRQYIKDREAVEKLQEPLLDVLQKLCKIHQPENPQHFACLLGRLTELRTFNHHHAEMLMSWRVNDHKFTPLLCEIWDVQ
Method in brief: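 GeneBLAzer FXR-UAS-bla HEK 293T, CDCA-stimulated (50 uM final). Compound treatment 16 h, 37 °C. Detection: beta-lactamase cleavage of B/G FRET substrate, fluorescence.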

[8] = qHTS assay to identify small molecule agonists of the farnesoid-X-receptor (FXR) signaling pathway - cell viability counter screen (AID 743218); also: nearly all actives have a fitted effect of over 45% in size; also: potency is read from the fitted curve at half-maximal effect
Method in brief: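 Parallel cytotoxicity test: compound-treated (16 h, 37 C) HEK 293T FXR-bla reporter cells were lysed with CellTiter-Glo and luminescence recorded.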

[9] = molecular target: Bile acid receptor (Homo sapiens) (UniProt Q96RI1); assay: qHTS assay to identify small molecule agonists of the farnesoid-X-receptor (FXR) signaling pathway (AID 743220; active = well fitted activation curve with a large enough effect in the signal ratio in the repeat runs, not every such curve was filed as active; the % refers to the signal ratio)
Method in brief: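 Beta-lactamase reporter under UAS control in GeneBLAzer FXR HEK 293T cells (5000/well) measured with LiveBLAzer FRET substrate after 2 h at room temperature. Compound exposure lasted 16 h at 37C.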

[10] = qHTS assay to identify aromatase inhibitors - cell viability counter screen (AID 743084);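 also: cells stimulated with testosterone during compound exposure; nearly all actives have a fitted effect of over 55% in size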
[11] = qHTS assay to identify small molecule antagonists of the peroxisome proliferator-activated receptor gamma (PPARg) signaling pathway - cell viability counter screen (AID 743194); also: nearly all actives have a fitted effect of over 55% in size
Method in brief: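 PPARg-UAS-bla HEK293H cells were plated, rested 5 h at 37 C, then treated with compounds plus rosiglitazone (50 nM final) for 17 h at 37 C; viability was then read by CellTiter-Glo luminescence after 30 min at room temperature.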

[12] = qHTS assay for small molecule agonists of the antioxidant response element (ARE) signaling pathway - cell viability counter screen (AID 743203; calls by dose curve; also: nearly all actives have a fitted effect of over 55% in size; also: potency is read from the fitted curve at half-maximal effect)
Method in brief: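 Following 16 hrs of compound treatment at 37C, HepG2 cells with an ARE-controlled beta-lactamase gene were lysed with CellTiter-Glo. Luminescence was read after 30 min at room temperature.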

[13] = qHTS assay to identify small molecule agonists of the peroxisome proliferator-activated receptor delta (PPARd) signaling pathway - cell viability counter screen (AID 743211); also: nearly all actives have a fitted effect of over 55% in size; also: potency is read from the fitted curve at half-maximal effect
Method in brief: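 Multiplexed format: after the 2 h room-temperature LiveBLAzer B/G FRET step, CellTiter-Glo was added to the same wells. Luminescence after 30 min gave cell viability; compound exposure was 17 h at 37C.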

[14] = qHTS assay to identify small molecule antagonists of the farnesoid-X-receptor (FXR) signaling pathway - cell viability counter screen (AID 743221; active = well fitted cell-killing curve with a large enough effect in the repeat runs, not every such curve was filed as active; also: nearly all actives have a fitted effect of over 50% in size)
Method in brief: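 CellTiter-Glo, 30 min RT, luminescence; same wells as the LiveBLAzer FRET read. Cells: FXR-UAS-bla HEK 293T. Treatment: compound with chenodeoxycholic acid 50 uM final, 16 h at 37 C.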

[15] = molecular target: Vitamin D3 receptor (Homo sapiens) (UniProt P11473); assay: qHTS assay to identify small molecule agonists of the vitamin D receptor (VDR) signaling pathway (AID 743222; calls by dose curve)
Chain of Vitamin D3 receptor (Homo sapiens) (P11473 whole entry, looked up): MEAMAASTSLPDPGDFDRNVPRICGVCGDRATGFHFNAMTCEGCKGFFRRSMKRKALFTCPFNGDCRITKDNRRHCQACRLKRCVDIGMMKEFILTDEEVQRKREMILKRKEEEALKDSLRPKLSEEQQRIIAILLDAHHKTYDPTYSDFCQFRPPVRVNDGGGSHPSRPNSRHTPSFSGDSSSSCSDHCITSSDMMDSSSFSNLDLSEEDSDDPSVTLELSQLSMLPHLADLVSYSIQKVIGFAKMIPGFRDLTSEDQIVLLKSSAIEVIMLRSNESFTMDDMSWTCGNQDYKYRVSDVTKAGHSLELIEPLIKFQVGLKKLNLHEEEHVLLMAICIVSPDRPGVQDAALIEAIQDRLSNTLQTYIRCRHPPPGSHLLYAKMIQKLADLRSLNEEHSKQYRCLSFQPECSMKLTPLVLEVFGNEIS
Method in brief: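 In VDR-bla cells, compound-induced beta-lactamase expression is quantified by FRET substrate fluorescence. Treatment lasts 16 h at 37C; substrate develops 2 h at room temperature.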

[16] = molecular target: Vitamin D3 receptor (Homo sapiens) (UniProt P11473); assay: qHTS assay to identify small molecule antagonists of the vitamin D receptor (VDR) signaling pathway (AID 743223; active = well fitted inhibition curve with a large enough effect in the signal ratio in the repeat runs, not every such curve was filed as active; the % refers to the signal ratio)
Method in brief: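 After VDR-bla cells are plated and left 4 h at 37C, DMSO-dissolved compounds and 3 nM (final) calcitriol agonist are added. Incubation continues 16 h at 37C; FRET beta-lactamase substrate then develops 2 h at room temperature.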

[17] = molecular target: Peroxisome proliferator-activated receptor gamma (Homo sapiens) (UniProt P37231); assay: qHTS assay to identify small molecule antagonists of the peroxisome proliferator-activated receptor gamma (PPARg) signaling pathway (AID 743191; calls by dose curve; also: series mostly up to about 63 µM; nearly all actives have a fitted effect of over 30% in size)
Method in brief: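 GeneBLAzer PPARg UAS-bla HEK293H cells carrying a UAS-driven beta-lactamase reporter were plated at 3000 cells/well, preincubated 5 h at 37C, then given compound for 17 h at 37C; LiveBLAzer B/G FRET substrate was read after 1 h at room temperature.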

[18] = molecular target: Peroxisome proliferator-activated receptor delta (Homo sapiens) (UniProt Q03181); assay: qHTS assay to identify small molecule antagonists of the peroxisome proliferator-activated receptor delta (PPARd) signaling pathway (AID 743215; active = well fitted inhibition curve with a large enough effect in the signal ratio in the repeat runs, not every such curve was filed as active; the % refers to the signal ratio;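 also: cells stimulated with agonist L165041 at 300 nM final during compound exposure; series mostly up to about 62 µM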)
Method in brief: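 HEK293H UAS-bla, PPARd; agonist L165041 300 nM final with cpd in DMSO; 37 C 17 h; FRET substrate, RT 2 h; fluorescence intensity.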

[19] = qHTS assay to identify small molecule antagonists of the peroxisome proliferator-activated receptor delta (PPARd) signaling pathway - cell viability counter screen (AID 743213); also: nearly all actives have a fitted effect of over 50% in size; also: potency is read from the fitted curve at half-maximal effect
Method in brief: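 PPARd-bla HEK293H cells were treated with compounds plus agonist L165041 (300 nM final) for 17 h at 37 C. Viability was then read in the same wells by CellTiter-Glo luminescence after 30 min at room temperature.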

[20] = qHTS assay for small molecule agonists of the antioxidant response element (ARE) signaling pathway (AID 743202; active = well fitted activation curve with a large enough effect in the signal ratio in the repeat runs, not every such curve was filed as active; the % refers to the signal ratio; also: potency is read from the fitted curve at half-maximal effect)
Method in brief: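 Compounds delivered in DMSO to ARE-bla HepG2 cells (2,000 cells/well, pre-incubated 5 h) and left 16 h at 37 C. LiveBLAzer B/G FRET substrate then added for 2 h at RT before fluorescence reading.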

Measured: Potency

CN(C)CCCN1c2ccccc2Sc2ccccc21
active: [8] 13.3 µM
inactive: [1] | [2] | [3] | [4] | [5] | [6] | [7] | [9]

CN1CCC(N(Cc2cccs2)c2ccccc2)CC1
inactive: [10] | [3] | [11] | [12] | [6]

COc1ccc(C(=O)c2ccc(OC)cc2O)c(O)c1
not listed: [1] | [7] | [9] | [11] | [17] | [18] | [19] | [20]
inactive: all other assays above

CCCOC(C(=O)OC1CCN(C)CC1)(c1ccccc1)c1ccccc1
inactive: [1] | [3] | [17] | [11] | [12] | [4] | [5] | [18] | [7] | [15]
active: [2] 29.8 µM

CCCCCCCCCCCCCCOS(=O)(=O)O
active: [12] 61.1 µM | [13] 43.6 µM | [19] 43.6 µM | [8] 54.9 µM
inactive: [1] | [2] | [3] | [17] | [11] | [18] | [15] | [16]

COc1cc2nc(N(C)CCCNC(=O)C3CCCO3)nc(N)c2cc1OC (stereo not drawn)
inactive: [10] | [3] | [17] | [11] | [4] | [5] | [13] | [6] | [19] | [8]
active: [20] 23.7 µM

C#C[C@]1(O)CC[C@H]2[C@@H]3CCc4cc(OC5CCCC5)ccc4[C@H]3CC[C@@]21C
inactive: [10] | [2] | [3] | [11] | [4] | [5] | [15] | [16]
active: [8] 26.6 µM

Cc1cccc(C)c1OCC(=O)N[C@@H](Cc1ccccc1)[C@@H](O)C[C@H](Cc1ccccc1)NC(=O)[C@H](C(C)C)N1CCCNC1=O
inactive: [1] | [4] | [19] | [18] | [15] | [16]
active: [20] 29.8 µM

CC(C)CC(=O)C1C(=O)c2ccccc2C1=O
inactive: [10] | [2] | [11] | [12] | [4] | [5] | [13] | [6] | [19] | [8] | [9]

O=C1CCCCCCCCCCCC(=O)OCCO1
inactive: [1] | [3] | [11] | [12] | [4] | [5] | [13] | [6] | [19] | [14] | [15]

— PubChem BioAssay (Tox21)
